# According to PubChem BioAssay (NCI):
# About 83,000 compounds went through this panel and 20% of them were active in at least one assay; those are over-represented in the sample as a whole.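 Assay: single dose, 48 h. Readout: percent growth (0 = no net growth; negative = cell death). Active: <10.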 Unmarked numbers belong to inactive results. Activity calls are given as the source filed them.
# Test system: PC-3 prostate
# Assay: NCI-60 one-dose screen, 48 h (100 = growth as untreated, 0 = no growth, -100 = all killed)
# Details: 10 µM unless noted
# Experimental: Growth inhibition of the PC-3 human tumor cell line is measured as a screen for anti-cancer activity. Cells are grown in 96 well plates and exposed to the test compound for 48 hours. Compounds are tested at a single concentration, which is 10^-5 M for most compounds. The reported endpoint is percent growth (GI% or GIPRCNT), where numbers from 0 - 100% represent growth inhibition, and numbers from -100% - 0 represent cell death. For example, a value of 40 represents 60% growth inhibition. A value of 0 means no net growth occurred over the course of the experiment. A value of -40 indicates 40% of cells at the beginning of the experiment died by the end of the experiment. A value of -100 means all cells are dead at the end of the experiment.
# NCI-60 Human Tumor Cell Lines Screen was performed using the standard one-dose NCI protocol, which is described in more detail at https://dtp.cancer.gov/discovery_development/nci-60/default.htm.
# Compounds with GIPRCNT values below 10 were considered active. Activity score was based on GIPRCNT using the following formula: […]
# Score is 0 for GIPRCNT values of 100 or above, 50 for GIPRCNT values of 0, and 100 for GIPRCNT values of -100.
row,Structure (SMILES),growth
1,O=C(NNc1ccc(-c2ccccc2)nn1)c1ccc(F)cc1,105%
2,O=C(CCCCCCSc1nc(-c2ccc(Cl)cc2)cc(-c2ccc(Cl)cc2)n1)NO,42.8%
3,Cc1ccc(N)c(O)c1,75.8%
4,O=C1/C(=C\c2cccn2Cc2ccccc2)c2ccccc2N1c1c(Cl)cccc1Cl,51.4%
5,O=[N+]([O-])c1cc([N+](=O)[O-])c(NN=C(c2ccc(O)cc2)c2ccc(O)cc2)cc1Cl,-80.8% (active)
6,Oc1c(CNCCNCc2cc(Cl)cc(Cc3ccccc3)c2O)cc(Cl)cc1Cc1ccccc1,40.9%
7,N/C(=N\c1nc2ccccc2[nH]1)NC(=O)Cc1cccc2ccccc12,80%
8,Nc1nc(N)c2c(n1)NC(c1ccc(F)cc1)C1CCc3ccccc3C1=N2 (stereo not given),45%
9,C[C@]12CCc3c(ccc4cc(O)ccc34)[C@@H]1CC[C@H]2O,88.8%
10,Cc1cccc(C[C@H](NC(=O)Nc2ccc(Cl)cc2F)C(=O)N[C@@H]2C(=O)N3C[C@H](O)C[C@H]3C(=O)N3CCCC[C@H]3C(=O)N[C@@H](C)C(=O)N3C[C@H](C)C[C@H]3C(=O)O[C@H]2C)c1,7.99% (active)
11,CCOc1cc(NC(=O)c2ccccc2)c(OCC)cc1N,104%
12,Cc1nc(Cl)c2c(n1)N(C)c1ccc(Cl)cc1C(C)C2 (stereo not given),73.5%
13,CC(C)(C)c1cc(C(=O)Nc2ccc(C(=O)NCCN)cc2)cc(C(C)(C)C)c1,25.9%
14,Cc1ccc(S(=O)(=O)n2cc(C(=O)C(=O)N3CCCCC3)c3ccccc32)cc1,52.1%
15,COc1cc(C)cc2oc3oc(=O)c(C(=O)c4cc5cc(Br)ccc5o4)cc3c(=O)c12,102%
16,COc1ccccc1S(=O)Nc1ccccc1 (stereo not given),87.2%
17,COC(=O)[C@]1(C)CC[C@]2(C)CC[C@]3(C)C(=CC(=O)[C@@H]4[C@@]5(C)CCC(=O)NC(C)(C)[C@@H]5CC[C@]43C)[C@@H]2C1,-65.8% [100 µM] (active)
18,Cn1cc(-c2noc(-c3cn(C)c4ncc(F)cc34)n2)c2ccccc21,71.7%
19,COc1ccc2nc3cc(Cl)ccc3c(Nc3ccc(O)cc3)c2c1,89.2%
20,COc1cc(-c2cc(-c3ccc(Nc4ncnc5cc(Cl)ccc45)cc3)nc(N3CCCCC3)n2)cc(OC)c1OC,88.1%

row,Structure (SMILES),growth
1,COc1ccc(NC(=S)NNc2ccc(-c3ccc(OC)c(OC)c3)nn2)cc1,104%
2,COc1cc(/C=C/C(=O)/C=C/c2ccc(-n3ccnc3C)cc2)ccc1O,74.2%
3,COc1ccc2[nH]c(C(=O)N3CCN(C(=O)OCc4ccc5c(Br)cc(Br)c(O)c5n4)CC3)cc2c1,-87.9% (active)
4,COc1ncc(-c2ccc3nccc(C#CCCCCC(=O)NO)c3c2)cc1NS(=O)(=O)c1ccc(F)cc1F,7.68% (active)
5,CCN1c2ccccc2C(Cl)(c2ccc(N(C)C)cc2)c2ccccc21,25.6%
6,COc1ccc(/C=C/C(=C/c2c(O)[nH]c3cc(Br)ccc23)N=O)cc1,104%
7,Cn1cc(-c2nnc(-c3cn(C)c4ncc(Br)cc34)o2)c2ccccc21,77.2%
8,O=c1cc(-c2ccccc2)oc2c(O)c(O)ccc12,67.4%
9,CCOC(=O)c1nn(C2CCCCO2)c2ccc(NC(=O)CN3CCCC3)cc12 (stereo not given),107%
10,CC1=CCc2ccccc21,86.2%
11,COc1cc2c(c(OC)c1OC)-c1ccc(NNC(N)=S)c(=O)cc1[C@@H](NC(C)=O)CC2,13.8%
12,CCC(Br)(CC)C(=O)c1ccc(OCC(=O)O)c(Cl)c1Cl,108%
13,COc1ccc(-c2c(C)nn3c(NCCN4CCOCC4)cc(C)nc23)cc1OC,89.7%
14,CC(C)C1=NOC(=O)C1=Cc1cn(-c2cccnc2)nc1-c1ccccc1,94.1%
15,CCOC(=O)c1nn(C2CCCCO2)c2ccc(NS(=O)(=O)c3ccc(C)cc3)cc12 (stereo not given),92.6%
16,CCCCCCSc1ncnc2nc[nH]c12,85.2%
17,Cc1cc2c(C(C)C)c(O)c(O)c(C=NCc3ccoc3)c2c(O)c1-c1c(C)cc2c(C(C)C)c(O)c(O)c(C=NCc3ccco3)c2c1O,29.7%
18,COc1ccc(C2=C(c3cn(C)c4ccccc34)C(=O)OC2)cc1OC,21.3%
19,C[C@@H]1C[C@H]2C(=O)O[C@@H](C)[C@H](NC(=O)[C@H](Cc3cc(F)cc(F)c3)NC(=O)Nc3ccc(Cl)cc3F)C(=O)N3C[C@H](O)C[C@H]3C(=O)N3CCN(C)C[C@H]3C(=O)N[C@@H](C)C(=O)N2C1,18.1%
20,NS(=O)(=O)c1ccc(CCN2C(=O)/C(=C\c3ccccc3)C=C2c2ccc(Cl)cc2)cc1,90%
